{
  "source": "PubChem BioAssay (Tox21)",
  "note": "Where “and” joins values, the source holds several entries; their conditions need not be identical. Equal entries are not always repeated. Results filed as inconclusive are left out. Calls of active or inactive are those of the source. Calls follow the shape of the dose curve; as a rule, active = well fitted curve in the direction sought with a large enough effect in the repeat runs; inconclusive = weak or mixed curves; inactive = no such curve, though single readings can be large; an effect the other way counts as inactive or inconclusive. % is scaled to controls: 0 for no effect and ±100 for the full control effect; potency is read from the fitted curve at half-maximal effect.",
  "data": [
    {"test": "A CellTox Green Cytotoxicity Assay to monitor cytotoxicity in HEK293 cells - 40 hour (AID 1224871); also: nearly all actives have a fitted effect of over 45% in size", "conditions": "CellTox Green fluorescence; series mostly up to 76.8 µM; cytotoxicity increase: at the top concentration", "outline": "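Fluorescence intensity, read at 0, 8, 16, 24, 32 and 40 h of compound treatment, reflected dye binding to DNA of dead HEK293 cells; compounds (23 nL, DMSO) were added 5 h after plating cells with reagent.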", "values": [
      {"smiles": "Brc1c2ccccc2cc2ccccc12", "cytotoxicity increase": "22.3% (inactive)"},
      {"smiles": "COC(=O)C1=C(C)NC(COC(N)=O)=C(C(=O)OC(C)C)C1c1cccc(Cl)c1Cl", "note": "(centres undefined)", "cytotoxicity increase": "17.6% [at 35.3 µM] (inactive)"},
      {"smiles": "CCCCOC(=O)CCCCCCCC(=O)OCCCC", "cytotoxicity increase": "-16.7% (inactive)"},
      {"smiles": "CCN(CC)c1ccc(C(=C2C=CC(=[N+](CC)CC)C=C2)c2cc(S(=O)(=O)O)ccc2S(=O)(=O)[O-])cc1", "cytotoxicity increase": "0.632% [at 35.3 µM] (inactive)"},
      {"smiles": "CCC(C)(C)CC", "cytotoxicity increase": "-9.66% (inactive)"},
      {"smiles": "CCOC(=O)NCCOc1ccc(Oc2ccccc2)cc1", "cytotoxicity increase": "2.6% (inactive)"},
      {"smiles": "O[C@@H](COc1cccc2ncccc12)CN1CCN(C2c3ccccc3[C@@H]3[C@H](c4ccccc42)C3(F)F)CC1", "note": "(some centres undefined)", "cytotoxicity increase": "0.197% [at 35.3 µM] (inactive)"},
      {"smiles": "O=[N+]([O-])c1ccc(NCCO)c(OCCO)c1", "cytotoxicity increase": "-1.14% (inactive)"},
      {"smiles": "CN1CCN(C(c2ccccc2)c2ccccc2)CC1", "cytotoxicity increase": "-0.894% [at 35.3 µM] (inactive)"},
      {"smiles": "O=C(O)c1nc(Cl)c(Cl)c(Cl)c1Cl", "cytotoxicity increase": "-11.4% (inactive)"},
      {"smiles": "O=C(O)C1(C(=O)O)CCC1.[NH2-].[NH2-].[Pt+2]", "cytotoxicity increase": "-25.5% [at 35.3 µM] (inactive)"},
      {"smiles": "CCCCCCCCCCCCCCOS(=O)(=O)O", "Potency": "43.6 µM (active)"},
      {"smiles": "CCCNCC(O)COc1ccccc1C(=O)CCc1ccccc1", "note": "(centres undefined)", "cytotoxicity increase": "15.6% [at 35.3 µM] (inactive)"},
      {"smiles": "O=C1C(O)=C(O)C(=O)C(O)=C1O", "cytotoxicity increase": "-20.4% [at 35.3 µM] (inactive)"},
      {"smiles": "C/C(=C(\\CCOP(=O)(O)O)SC(=O)c1ccccc1)N(C=O)Cc1cnc(C)nc1N", "cytotoxicity increase": "-7.37% [at 6.97 µM] (inactive)"},
      {"smiles": "C=CC(=O)OCCOCCOCCOCCOC(=O)C=C", "Potency": "49.2 µM (active) and 48.5 µM (active)"},
      {"smiles": "CC(=O)c1ccc2c(c1)N(CCCN(C)C)c1ccccc1S2", "cytotoxicity increase": "9.88% [at 35.3 µM] (inactive)"},
      {"smiles": "C/C=C(/C(=C/C)c1ccc(OC(C)=O)cc1)c1ccc(OC(C)=O)cc1", "cytotoxicity increase": "-18.4% [at 35.3 µM] (inactive)"},
      {"smiles": "NCC(=O)CCC(=O)O", "cytotoxicity increase": "4.76% [at 35.3 µM] (inactive)"},
      {"smiles": "CCCCCCCC#N", "cytotoxicity increase": "0.629% (inactive)"},
      {"smiles": "CCCCCCCCCCCCN1CCCCCC1=O", "cytotoxicity increase": "16.7% (inactive)"},
      {"smiles": "O=C(Nc1ccccc1)c1ccccc1O", "cytotoxicity increase": "10.7% (inactive)"},
      {"smiles": "CCC(C)O", "note": "(centres undefined)", "cytotoxicity increase": "-5.99% (inactive)"},
      {"smiles": "CN(C)CCN(Cc1ccccc1)c1ccccn1", "cytotoxicity increase": "-8.1% [at 35.3 µM] (inactive)"},
      {"smiles": "CCNc1cc(O)ccc1C", "Potency": "34.3 µM (active)"},
      {"smiles": "C#CCN(C)CCCOc1ccc(Cl)cc1Cl", "cytotoxicity increase": "17.5% [at 35.3 µM] (inactive)"},
      {"smiles": "Nc1cc(C(=O)O)c(O)c(S(=O)(=O)O)c1", "cytotoxicity increase": "-7.51% (inactive)"}
    ]},
    {"test": "qHTS RealTime-Glo MT Cell Viability Assay in HEK293 cells - 16 hour (AID 1224872); also: nearly all actives have a fitted effect of over 50% in size; as to activity change, negative = cytotoxicity: top concentration of the series differs between compounds", "conditions": "RealTime-Glo luminescence; series mostly up to 76.8 µM; activity change, negative = cytotoxicity: at the top concentration", "outline": "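HEK293 cells were seeded at 600 cells/well together with NanoLuc luciferase and cell-permeant prosubstrate, preincubated 5 h at 37 C/5% CO2, then given compound in DMSO by pintool. Luminescence from viable-cell prosubstrate reduction was read repeatedly over 40 h.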", "values": [
      {"smiles": "C[C@H](CCC(=O)O)[C@H]1CC[C@H]2[C@@H]3CC[C@@H]4C[C@H](O)CC[C@]4(C)[C@H]3C[C@H](O)[C@]12C", "activity change, negative = cytotoxicity": "-24.5% (inactive)"},
      {"smiles": "COC(=O)C1=C(C)NC(COC(N)=O)=C(C(=O)OC(C)C)C1c1cccc(Cl)c1Cl", "note": "(centres undefined)", "Potency": "26.8 µM (active)"},
      {"smiles": "CCCCOC(=O)CCCCCCCC(=O)OCCCC", "activity change, negative = cytotoxicity": "16.4% (inactive)"},
      {"smiles": "CCN(CC)c1ccc(C(=C2C=CC(=[N+](CC)CC)C=C2)c2cc(S(=O)(=O)O)ccc2S(=O)(=O)[O-])cc1", "activity change, negative = cytotoxicity": "4.34% [at 35.3 µM] (inactive)"},
      {"smiles": "CCCCCCCCCCCCCCCCCCOS(=O)(=O)O", "activity change, negative = cytotoxicity": "-23.9% (inactive)"},
      {"smiles": "CCC(C)(C)CC", "activity change, negative = cytotoxicity": "-10.9% (inactive)"},
      {"smiles": "O=[N+]([O-])c1ccc(NCCO)c(OCCO)c1", "activity change, negative = cytotoxicity": "-9.82% (inactive)"},
      {"smiles": "CN1CCN(C(c2ccccc2)c2ccccc2)CC1", "activity change, negative = cytotoxicity": "2.8% [at 35.3 µM] (inactive)"},
      {"smiles": "O=C(O)c1nc(Cl)c(Cl)c(Cl)c1Cl", "activity change, negative = cytotoxicity": "14.2% (inactive)"},
      {"smiles": "O=C(O)C1(C(=O)O)CCC1.[NH2-].[NH2-].[Pt+2]", "activity change, negative = cytotoxicity": "-7.08% [at 35.3 µM] (inactive)"},
      {"smiles": "CCCCCCCCCCCCCCOS(=O)(=O)O", "activity change, negative = cytotoxicity": "-11% (inactive)"},
      {"smiles": "CCN(CC)CCOC(=O)C(Cc1cccc2ccccc12)CC1CCCO1", "note": "(centres undefined)", "activity change, negative = cytotoxicity": "-25.9% [at 35.3 µM] (inactive)"},
      {"smiles": "CCCNCC(O)COc1ccccc1C(=O)CCc1ccccc1", "note": "(centres undefined)", "Potency": "2.13 µM (active)"},
      {"smiles": "O=C1C(O)=C(O)C(=O)C(O)=C1O", "activity change, negative = cytotoxicity": "-5.22% [at 35.3 µM] (inactive)"},
      {"smiles": "C/C(=C(\\CCOP(=O)(O)O)SC(=O)c1ccccc1)N(C=O)Cc1cnc(C)nc1N", "activity change, negative = cytotoxicity": "2.81% [at 6.97 µM] (inactive)"},
      {"smiles": "C=CC(=O)OCCOCCOCCOCCOC(=O)C=C", "Potency": "43.2 µM (active)"},
      {"smiles": "CC(=O)c1ccc2c(c1)N(CCCN(C)C)c1ccccc1S2", "activity change, negative = cytotoxicity": "-28.1% [at 35.3 µM] (inactive)"},
      {"smiles": "C/C=C(/C(=C/C)c1ccc(OC(C)=O)cc1)c1ccc(OC(C)=O)cc1", "activity change, negative = cytotoxicity": "-0.0549% [at 35.3 µM] (inactive)"},
      {"smiles": "NCC(=O)CCC(=O)O", "activity change, negative = cytotoxicity": "13.1% [at 35.3 µM] (inactive)"},
      {"smiles": "CCCCCCCC#N", "activity change, negative = cytotoxicity": "-0.304% (inactive)"},
      {"smiles": "O=C(Nc1ccccc1)c1ccccc1O", "activity change, negative = cytotoxicity": "-22.3% (inactive)"},
      {"smiles": "CCC(C)O", "note": "(centres undefined)", "activity change, negative = cytotoxicity": "11.4% (inactive)"},
      {"smiles": "CN(C)CCN(Cc1ccccc1)c1ccccn1", "activity change, negative = cytotoxicity": "-17.8% [at 35.3 µM] (inactive)"},
      {"smiles": "CCNc1cc(O)ccc1C", "activity change, negative = cytotoxicity": "4.29% (inactive)"},
      {"smiles": "C#CCN(C)CCCOc1ccc(Cl)cc1Cl", "activity change, negative = cytotoxicity": "-26.5% [at 35.3 µM] (inactive)"},
      {"smiles": "Nc1cc(C(=O)O)c(O)c(S(=O)(=O)O)c1", "activity change, negative = cytotoxicity": "8.02% (inactive)"},
      {"smiles": "C=C1C(=C/C=C2\\CCC[C@]3(C)[C@@H]([C@H](C)/C=C/[C@@H](O)C4CC4)CC[C@@H]23)C[C@@H](O)C[C@@H]1O", "Potency": "19 µM (active)"}
    ]}
  ]
}
